According to PubChem BioAssay (EPA / NIEHS):
Inconclusive results are not listed. The source made the active and inactive calls. The calls were made as follows: active = hit-call score of the fitted dose curve at least 0.9, where 1 is the maximum; inconclusive = response in the unintended direction; inactive = score below 0.9.

test: CCTE_Harrill_HTTr_CellCount_MCF7: CCTE's Cell Proliferation Assessment for the High-Throughput Transcriptomics (HTTr) Platform, Harrill Lab (AID 2284012);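 also: cells exposed to compound for six hours; intended direction is loss of nuclei count meaning fewer cells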
Summary of the method: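 Cell count from high-content imaging of Hoechst-labeled nuclei serves as viability/growth readout. Chemicals were applied to MCF-7 cells in eight concentrations for six hours, with fitting in both directions relative to DMSO.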

Row | SMILES | outcome
1 | [O-]/[N+](=N\O)c1ccccc1 | inactive
2 | CC(C)(O)CCc1ccccc1 | inactive
3 | Cc1ccc(C(C)(C)O)cc1 | inactive
4 | CC(=O)C1=C(C)[C@@H]2C[C@@]3(C1)[C@H](C)CC[C@H]3C2(C)C | inactive
5 | CCCc1ccc(O)cc1 | inactive
6 | C1COCO1 | inactive
7 | CCCCCCCCCC(=O)OCC | inactive
8 | CC(C)Cc1ccccc1 | inactive
9 | COC(=O)C(C)Oc1ccc(Oc2ncc(C(F)(F)F)cc2Cl)cc1 (stereo not given) | inactive
10 | NC(N)=S | inactive
11 | NC(N)=NC(N)=NCCc1ccccc1 | inactive
12 | CCCCCCCCCCCCCC(=O)OCC | inactive
13 | CN(C)C | inactive
14 | O=c1cc(-c2ccc(O)cc2)oc2cc(O)cc(O)c12 | inactive
15 | c1ccc2scnc2c1 | inactive
16 | Cc1cc(O)c2c(c1)C(=O)c1cc(O)cc(O)c1C2=O | inactive
17 | NC(=O)c1c(Cl)cccc1Cl | inactive
18 | CN1CCc2cccc3c2[C@H]1Cc1ccc(O)c(O)c1-3 | inactive
19 | CC(=O)C1C(=O)C=C(C)OC1=O (stereo not given) | inactive
20 | c1ccc(Cc2ccccc2)cc1 | inactive
